The structures appear in SMILES notation. Where a name gives a salt, the structure may show the parent alone. ± gives the standard deviation of the averaged measurements. The full ranking holds about 3,100 compounds; the median of “mean cytoplasmic OPP incorporation (global translation) relative to DMSO” is about 100, and the lowest 2% start at about 56. Shown is part of a subset that was picked to be rich in the lowest values.

This experiment deals with U2OS. The experiment in a line: mean cytoplasmic OPP incorporation (global translation) relative to DMSO (% of DMSO); higher = more protein synthesis. Conditions: 10 µM; 24 h. As to the method:
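Primary image-based screen in U2OS cells: compounds at 10 uM for 24 h, then a 1 h o-propargyl-puromycin (OPP) pulse, click labelling, and high-throughput microscopy. Mean cytoplasmic OPP intensity and nuclei count were normalised to DMSO wells within each plate (DMSO = 100) and averaged over triplicate plates.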
Regarding `C[C@]12CC[C@H](O)C[C@H]1CC[C@@H]1[C@@H]2CC[C@]2(C)[C@@H](C3=CC(=O)OC3)CC[C@]12O` [Digitoxigenin], the “mean cytoplasmic OPP incorporation” value turned out to be 26.3.
Consider `CC(=O)[C@H]1CC[C@H]2[C@@H]3CC[C@H]4C[C@H](O)CC[C@]4(C)[C@H]3C(=O)C[C@]12C` [Alfaxalone], for which the “mean cytoplasmic OPP incorporation” value was found to be 102.
Next, `CC(=O)O[C@H]1C[C@H](O[C@H]2[C@@H](O)C[C@H](O[C@H]3[C@@H](O)C[C@H](O[C@H]4CC[C@@]5(C)[C@H](CC[C@@H]6[C@@H]5C[C@@H](O)[C@]5(C)[C@@H](C7=CC(=O)OC7)CC[C@]65O)C4)O[C@@H]3C)O[C@@H]2C)O[C@H](C)[C@H]1O[C@@H]1O[C@H](CO)[C@@H](O)[C@H](O)[C@H]1O` [Lanatoside C]: 27.8; `C[C@]12CC[C@H](O)C[C@H]1CC[C@@H]1[C@@H]2C[C@@H](O)[C@]2(C)[C@@H](C3=CC(=O)OC3)CC[C@]12O` [Digoxigenin]: 32; `C[C@]12CC[C@H](O)C[C@@H]1CC[C@@H]1[C@@H]2CC[C@]2(C)C(=O)CC[C@@H]12` [Epiandrosterone]: 90.1.
Consider `C[C@]12CC[C@@H](O)C[C@@H]1CC[C@@H]1[C@@H]2CC[C@]2(C)C(=O)CC[C@@H]12` [Androsterone], for which the “mean cytoplasmic OPP incorporation” value amounted to 97.1.
Next, `C[C@]12CC[C@H](O)C[C@@H]1CC[C@@H]1[C@@H]2CC[C@]2(C)C(=O)CC[C@@H]12`: 95.2; `C[C@]12CC[C@@H](O)C[C@H]1CC[C@@H]1[C@@H]2CC[C@]2(C)C(=O)CC[C@@H]12` [3-alpha-Hydroxy-5-beta-androstan-17-one]: 89.8; `CN(C)CCN(C)CCc1ccc(Cl)c(Cl)c1` [BD 1047 dihydrobromide]: 105.
Regarding `CN(C(=O)Cc1ccc(Cl)c(Cl)c1)[C@H](CN1CCCC1)c1ccccc1` [ICI-199,441 hydrochloride], the “mean cytoplasmic OPP incorporation” value is 111.
As to `CCCN(CCC)[C@@H]1CCc2c(OC)cccc2[C@@H]1C` [(+)-UH 232 maleate], the “mean cytoplasmic OPP incorporation” value was 102.
`NC(C(=O)O)c1nn[nH]n1` (racemic) [(RS)-(Tetrazol-5-yl)glycine]: the “mean cytoplasmic OPP incorporation” value was 102.
`CC1(C)[C@@H](O)C[C@H]2[C@](C)(O)[C@@H]3CC[C@@H]4[C@@H](O)[C@@]3(C[C@@H](O)[C@@]21O)C[C@@]4(C)O` [Grayanotoxin III]: the “mean cytoplasmic OPP incorporation” value amounted to 102.
For `Clc1ccc(C2=CCCC3CCC2N3)cn1` (stereo unspecified) [UB 165 fumarate] the value was 97.7; for `CCC(Oc1ccc(Cl)cc1)C(=O)OC1C[C@H]2CC[C@@H](C1)N2C` (stereo partly specified) [SM-21 maleate], 106.
For `N=C(NCc1ccc(Cl)cc1)SCCCc1c[nH]cn1` [Clobenpropit dihydrobromide] the value was 95.4.
For `CC(N)Cc1cnc[nH]1` (stereo unspecified) the value was 101; for `C=CCN1CC[C@]2(C)c3cc(O)ccc3C[C@H]1C2C` (single isomer, unassigned; (+)), 105.
Consider `COc1ccc(C(=O)O[C@H]2CC[C@@]3(C)[C@@H]4CC[C@H]5[C@]6(O)C[C@H](O)[C@@]7(O)[C@@H](CN8C[C@@H](C)CC[C@H]8[C@@]7(C)O)[C@]6(O)C[C@@]53O[C@]24O)cc1OC` [Veratridine], for which the “mean cytoplasmic OPP incorporation” value turned out to be 108.
As for `COc1ccc2[nH]cc(C3=CCNCC3)c2c1`, the “mean cytoplasmic OPP incorporation” value worked out at 101.
Next, `CC(C)(Cc1c[nH]c2ccc(Cl)cc12)NCCOc1ccccc1OCC1CC1`: 55.1; `Cn1cc(C(=O)C(=O)N[C@H]2CN3CCC2CC3)c2ccccc21`: 99.4; `OC(Cc1ccncc1)C(Cl)(Cl)Cl` (stereo unspecified): 104.
As to `C=C(C)CN1CC[C@@]23c4c5ccc(O)c4O[C@H]2c2[nH]c4ccccc4c2C[C@]3(O)C1C5` [SDM25N hydrochloride], the “mean cytoplasmic OPP incorporation” value was 95.8.
For `O=Cc1cn(Cc2ccc(Cl)cc2)c2ccccc12` [Oncrasin 1] the value was 83.4; for `CN1C(=O)[C@]23CC4=CC=C[C@H](O)[C@H]4N2C(=O)[C@@]1(CO)SS3` [Gliotoxin], 33.6.
`CCC[C@@H]1CC2=CC(=O)CC[C@]2(C)[C@H]2CC[C@@]3(C)[C@@H](CC[C@@]3(O)CCC(=O)O)[C@H]12`: the “mean cytoplasmic OPP incorporation” value turned out to be 96.1.
Turning to `Oc1ccc2c3c1O[C@H]1c4c(c5ccccc5n4Cc4ccccc4)C[C@@]4(O)C(C2)N(CC2CC2)CC[C@]314` [N-Benzylnaltrindole hydrochloride], the “mean cytoplasmic OPP incorporation” value worked out at 111.
Consider `Cc1nc(N)sc1CCN` [Amthamine dihydrobromide], for which the “mean cytoplasmic OPP incorporation” value came to 107.
Next, `C[C@@H]1O[C@@H](O[C@H]2C[C@@H](O)[C@]3(CO)[C@H]4[C@H](O)C[C@]5(C)[C@@H](C6=CC(=O)OC6)CC[C@]5(O)[C@@H]4CC[C@]3(O)C2)[C@H](O)[C@H](O)[C@H]1O` [Ouabain]: 47 ± 1.8.
As for `Cc1ncc(CN2CC=C(c3ccccc3)CC2)c(N)n1`, the “mean cytoplasmic OPP incorporation” value came out at 101.
With `CC(CN)CC(=O)O` (stereo unspecified) [3-Methyl-GABA], the “mean cytoplasmic OPP incorporation” value is 102.
On to `CC1(C)[C@H](C(=O)O[C@H](C#N)c2cccc(Oc3ccccc3)c2)[C@@H]1C=C(Br)Br` [Deltamethrin], for which the “mean cytoplasmic OPP incorporation” value came out at 101.
On to `O=C1NC(=O)c2c1c1c3ccccc3n3c1c1c2c2ccccc2n1[C@H]1CC[C@@H]3O1`, for which the “mean cytoplasmic OPP incorporation” value turned out to be 91.2.
`O=C(O)C1=CCCN(CCOC(c2ccc(C(F)(F)F)cc2)c2ccc(C(F)(F)F)cc2)C1` [CI 966 hydrochloride]: the “mean cytoplasmic OPP incorporation” value was determined as 97.6.
As to `COc1cc(N)c(Cl)cc1C(=O)NC1CN2CCC1CC2` (stereo unspecified) [Zacopride hydrochloride], the “mean cytoplasmic OPP incorporation” value is 104.
Take `C[CH2][Hg][S]c1ccccc1C(=O)[O-].[Na+]` [Thimerosal]: the “mean cytoplasmic OPP incorporation” value turned out to be 15.5.
Next, `O=C(O)/C=C/CO` [trans-4-Hydroxycrotonic acid]: 105.
For `C[C@@H]1C[C@@H]([C@H](O)CC2CC(=O)NC(=O)C2)C(=O)[C@@H](C)C1` [Cycloheximide], the “mean cytoplasmic OPP incorporation” value came to 52.1 ± 35.
Turning to `CC[N+](CC)(CCCNC1=CC(=O)C(NCCC[N+](CC)(CC)Cc2ccccc2)=CC1=O)Cc1ccccc1` [Benzoquinonium dibromide], the “mean cytoplasmic OPP incorporation” value was determined as 101.
With `O=C1CSC(c2ccccc2Cl)c2cc(Cl)ccc2N1` (stereo unspecified), the “mean cytoplasmic OPP incorporation” value was 101.
As for `CCOC(=O)c1ncn2c1CN(C)C(=O)c1cc(N=[N+]=[N-])ccc1-2`, the “mean cytoplasmic OPP incorporation” value is 91.9.
Next, `Cn1c2c(c3ccccc31)CCNCC2`: 97.4; `Fc1ccc(C(OCCN2CCN(C/C=C/c3ccccc3)CC2)c2ccc(F)cc2)cc1`: 102.
`CCCOc1ccc2[nH]cc(C3=CCNCC3)c2n1`: the “mean cytoplasmic OPP incorporation” value was determined as 103.
Turning to `CC(=O)O[C@H]1CC[C@@]2(C)C(=CC[C@@H]3[C@@H]2CC[C@]2(C)C(=O)CC[C@@H]32)C1` [Dehydroisoandosterone 3-acetate], the “mean cytoplasmic OPP incorporation” value amounted to 83.5.
`C[C@@H]1CC[C@@]2(OC1)O[C@H]1C[C@H]3[C@@H]4CC=C5C[C@@H](O[C@@H]6O[C@H](CO)[C@@H](O[C@@H]7O[C@@H](C)[C@H](O)[C@@H](O)[C@H]7O)[C@H](O)[C@H]6O[C@@H]6O[C@@H](C)[C@H](O)[C@@H](O)[C@H]6O)CC[C@]5(C)[C@H]4CC[C@]3(C)[C@H]1[C@@H]2C` [Dioscin (Collettiside III)]: the “mean cytoplasmic OPP incorporation” value amounted to 50.2.
As to `C=CCN1C[C@H](C)N([C@H](c2ccc(C(=O)N(CC)CC)cc2)c2cccc(O)c2)C[C@H]1C`, the “mean cytoplasmic OPP incorporation” value was 111.
For `O=C1CC[C@@]2(O)[C@H]3Cc4ccc(O)c5c4[C@@]2(CCN3CC2CC2)[C@H]1O5` [Naltrexone hydrochloride dihydrate], the “mean cytoplasmic OPP incorporation” value was 108.
As to `O=C1/C(=C/c2ccccc2)C[C@@]2(O)[C@H]3Cc4ccc(O)c5c4[C@@]2(CCN3CC2CC2)[C@H]1O5` [BNTX maleate], the “mean cytoplasmic OPP incorporation” value is 34.8.
Next, `Oc1ccc2c3c1O[C@H]1c4[nH]c5c(c4C[C@@]4(O)[C@@H](C2)N(CC2CC2)CC[C@]314)C[C@@]1(O)[C@H]2Cc3ccc(O)c4c3[C@@]1(CCN2CC1CC1)[C@H]5O4` [nor-Binaltorphimine dihydrochloride]: 102; `NCC(CS(=O)(=O)O)c1ccc(Cl)cc1` (stereo unspecified) [Saclofen]: 104; `C[C@@H]1O[C@@H](O[C@@H]2C=C3CC[C@@H]4[C@H](CC[C@]5(C)[C@@H](c6ccc(=O)oc6)CC[C@]45O)[C@@]3(C)CC2)[C@H](O)[C@H](O)[C@H]1O` [Proscillaridin A]: 17.5.
Take `Cc1ccc2cc3c(ccc4ccccc43)c3c2c1CC3` [3-Methylcholanthrene]: the “mean cytoplasmic OPP incorporation” value stood at 114.
On to `O=C(O)CCC(CP(=O)(O)O)C(=O)O` (stereo unspecified) [PMPA (NAALADase inhibitor)], for which the “mean cytoplasmic OPP incorporation” value worked out at 105.
Consider `CCOc1cncc(/C=C/CCNC)c1` [TC 2559 difumarate], for which the “mean cytoplasmic OPP incorporation” value is 97.5.

(Values after the supplement of paper PMC8183993.)
